# Inconclusive results are not listed. The source made the active and inactive calls. The call rests on the fitted dose curve; in most records, active means well fitted inhibition curve with a large enough effect; inconclusive means small, poorly fitted or top-dose-only effect; inactive means no such curve, though single readings can be large or run the other way.
# Assay: InCell qHTS Assay for Inhibitors of the mTORC1 Signaling Pathway in MEF (Tsc2-/-, p53-/-) Cells: Hit Validation;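 further: phospho-S6 Ser235/236 signal normalized to propidium iodide cell count per well; nearly all actives have a fitted effect of over 75% in size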
# Conditions: phospho-rpS6 immunofluorescence, 24 h; activity change, negative = inhibition: at 38.3 µM (top of the series)
# Potency means the concentration at half of the fitted maximal effect.
SMILES,"activity change, negative = inhibition",Potency
COc1ccc(S(=O)(=O)N(Cc2nc(-c3cccc(C)c3)no2)C2CCCCC2)cc1,-100%,–
CC(C)N(C(=O)Cn1cc(S(=O)(=O)Cc2ccc(Cl)cc2)c2ccccc21)C(C)C,-100%,–
COc1ccc(CCN2C(=O)c3[nH]nc(-c4ccccc4O)c3C2c2cccc(OC)c2)cc1 (configuration not stated),-28.2%,–
CCN(CC)CCOC(=O)c1ccc(NC(=O)c2nn(-c3ccc(C)cc3)c(=O)c3c2c2ccccc2n3C)cc1,–,3.29 µM (active)
Cc1ccc(C(=O)CC2(O)C(=O)N(Cc3ccccc3)c3ccccc32)c(C)c1 (configuration not stated),-100%,–
Cc1ccc(NC(=O)c2c(C)oc3ccc(O)c(CN(C)Cc4ccccc4)c23)c(C)c1,-100%,–
O=C(Nc1ccc2nc(SCC(=O)N3CCCc4ccccc43)sc2c1)c1ccccc1F,-100%,–
COc1ccccc1N=c1scc(-c2ccc(S(=O)(=O)N3CCCC3)cc2)n1C,-100%,–
CCN1CCC(N(Cc2ccc(F)cc2)C(=O)Nc2ccc(C)c(F)c2)CC1,-100%,–
Cn1nc(-c2ccc(OCC(=O)Nc3ccccc3)cc2)c2ccccc2c1=O,-100%,–
COc1ccc(-c2n[nH]c3c2C(c2ccc(O)cc2)N(c2ccc(Br)cc2)C3=O)cc1 (configuration not stated),-100%,–
CCOc1ccc(N(Cc2ccccc2)C(=O)c2nc(S(C)(=O)=O)ncc2Cl)cc1,–,2.93 µM (active)
CN1CCN(C2(CNC(=O)COc3ccc(C(C)(C)C)cc3)CCCCC2)CC1,-100%,–
Cn1ccc2c(OCC(=O)Nc3ccc(OC(F)(F)F)cc3)cccc2c1=O,-100%,–
Cc1ccccc1CN1C(=O)C(O)(CC(=O)c2ccccc2)c2cc(Cl)ccc21 (configuration not stated),-2.04%,–
Cc1ccc(-c2csc(-c3cc4c([nH]c3=O)CC(c3ccccc3)CC4=O)n2)cc1 (configuration not stated),-100%,–
CCCN1C(=O)C(Cc2nc3ccccc3c(=O)n2CC)c2cc(Br)ccc21 (configuration not stated),-100%,–
CC(C)c1ccc(NS(=O)(=O)c2ccc3nc(-c4ccccc4)[nH]c3c2)cc1,-100%,–
Cc1cccc(N(C)S(=O)(=O)c2ccc(-c3cc(C)no3)s2)c1,-9.17%,–

SMILES,"activity change, negative = inhibition",Potency
Cc1ccccc1NC(=O)Cn1cc(C(=O)c2cccs2)c2ccccc21,-100%,–
CCCCC1CCC(C(=O)N2CC(=O)Nc3ccc(Cl)cc3C2c2ccc(F)cc2)CC1 (configuration not stated),-100%,–
CCOC(=O)N1CCN(Cc2nc3cc(NC(=O)C(C)C)ccc3n2C(C)C)CC1,-100%,–
CC1=Nc2cc(C(=O)NC3CCCCC3)ccc2Sc2ccc(Cl)cc21,-100%,–
Cc1cccc(CSc2cn(CC(=O)N3CCCCCC3)c3ccccc23)c1,-100%,–
COc1ccc(OC)c(Nc2c3c(nc4ccccc24)CCC3)c1,-25.7%,–
CCNS(=O)(=O)c1ccc(NC(=O)CSc2nc(-c3ccco3)cc(C(F)(F)F)n2)cc1,-13.9%,–
O=C(NCCc1ccc(Cl)cc1)C(=O)NCC(c1cccs1)S(=O)(=O)c1cccs1 (configuration not stated),-100%,–
CC1=Nc2cc(C(=O)NC3CCCC3)ccc2Sc2ccc(Br)cc21,-100%,–
FC(F)(F)c1cccc(Nc2nc3nonc3nc2Nc2ccc(Cl)cc2)c1,-100%,–
Cc1cc(C)c(-c2n[nH]c3c2C(c2ccccc2F)N(Cc2ccco2)C3=O)c(O)c1 (configuration not stated),-100%,–
Cc1ccc(CNS(=O)(=O)c2cc(C(=O)Nc3cccc(C(F)(F)F)c3)ccc2F)cc1,-100%,–
CCOC(=O)C1=C(CN2CCN(c3cc(C)ccc3C)CC2)NC(=O)NC1c1ccc(Cl)cc1 (configuration not stated),-100%,–
COc1ccc(Nc2nc(N)c3cc(OC)c(OC)cc3n2)cc1,-100%,–
Cc1ccc2sc(N(CCCN(C)C)C(=O)c3ccco3)nc2c1C,-25.4%,–
CCOc1ccc(CC(=O)NC2CC(=O)N(c3ccc4c(c3)OCCO4)C2)cc1 (configuration not stated),-100%,–
CC(C)(C)c1ccc(-c2nc(S(=O)(=O)c3ccccc3)c(N3CCOCC3)o2)cc1,-100%,–
COc1cc(Cl)c(C)cc1NC(c1ccccc1)c1nnc(-c2ccccc2Cl)o1 (configuration not stated),-100%,–

# — PubChem BioAssay AID651791 (National Center for Advancing Translational Sciences (NCATS), 2012)
